This is part of a sample that, as a whole, favours compounds with a hit. Of some 79,000 tested, about 15% had one in any assay. Activity calls are given as the source filed them. Rule as the data show it: active = growth inhibition above about 70%; inactive = the rest.
Test: NCI Yeast Anticancer Drug Screen. Data for the rad50 strain (AID 155);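 also: 0% = growth of vehicle-only cultures of the same strain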
Settings: S. cerevisiae rad50 strain growth inhibition; at 50.0 µM; hits give high values
Method in brief: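 A DNA repair-deficient yeast mutant serves as the test organism; compound-induced growth inhibition is calculated against vehicle-treated cells.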

Compound | growth inhibition
COC1C2CCC1C(N=O)C2Br (stereo not given) | -23.2% (inactive)
CC(CO)(NC(=O)c1ccccc1)C(=O)O (stereo not given) | 13.4% (inactive)
COc1cc(-c2c(C)c(C)nc(OC)c2C#N)cc(OC)c1OC | -1.05% (inactive)
NC(Cc1ccc(B(O)O)cc1)C(=O)O (stereo not given) | -26.1% (inactive)
COc1cc2c(cc1OC)C1=Cc3cc(OC)c(OC)cc3C(C)N1C=C2 (stereo not given) | 6.15% (inactive)
CC(=O)N(CN1C(=O)CCC1C(=O)O)c1cccc(O)c1 (stereo not given) | 8.45% (inactive)
CC1SCCNC1=O (stereo not given) | -2.1% (inactive)
O=C1OCC/C1=C\c1cccc2ccccc12 | 5.2% (inactive)
COc1ccc(CSc2n[nH]c(=O)[nH]c2=S)cc1 | 14.8% (inactive)
O=C(Nc1ccccc1)Oc1ccc(Cl)cc1Cc1ccccc1 | 99.7% (active)
ClC1(Cl)CC1c1ccccc1 (stereo not given) | 0.1% (inactive)
CC(C)(C)c1cc2c(O)c(c1)Cc1cc(C(C)(C)C)cc(c1O)Cc1cc(C(C)(C)C)cc(c1O)Cc1cc(C(C)(C)C)cc(c1O)Cc1cc(C(C)(C)C)cc(c1O)Cc1cc(C(C)(C)C)cc(c1O)Cc1cc(C(C)(C)C)cc(c1O)Cc1cc(C(C)(C)C)cc(c1O)C2 | -12.8% (inactive)
Cc1cc2c(C)[nH]nc2c(C(=O)O)c1C | 6.85% (inactive)
NC(=O)CCn1ccc2ccccc21 | 0.5% (inactive)
CSC(=S)n1nc(-c2cccs2)c(N=Nc2ccc([N+](=O)[O-])cc2)c1C(F)(F)F | 19.1% (inactive)
C[C@]12CC[C@@H]3c4cc(C=O)c(OCc5ccccc5)cc4CC[C@H]3[C@@H]1CCC2OCc1ccccc1 (stereo not given in full) | 12.4% (inactive)
C[C@H](CCc1nc(C#N)c(N)o1)[C@H]1CC[C@H]2[C@@H]3[C@@H](O)CC4C[C@@H](O)CC[C@]4(C)[C@H]3C[C@@H](O)[C@]12C (stereo not given in full) | 26.4% (inactive)
CC(N)c1ccc2ccccc2c1O (stereo not given) | -3.95% (inactive)
O=C=Nc1ccc([N+](=O)[O-])cc1 | -0.9% (inactive)
O=C(O)/C(=C/c1ccccc1[N+](=O)[O-])c1cccs1 | 27.9% (inactive)

Compound | growth inhibition
O=C(O)c1ccc(/C=N\N(CCO)C2=NCCN2)cc1 | 0% (inactive)
O=C(OCCCCCCCCOC(=O)c1cccc([N+](=O)[O-])c1)c1cccc([N+](=O)[O-])c1 | 20.9% (inactive)
CCCCCCCC/C=C\CCCCCCCC(=O)NCCN(CCN)C(=O)CCCCCCC/C=C\CCCCCCCC | -20.9% (inactive)
CC1/C(=N/O)CC(c2ccccc2)N(N=O)C1c1ccccc1 (stereo not given) | 62.8% (inactive)
O=c1[nH]cc(COCC(O)CO)c(=O)[nH]1 (stereo not given) | -27% (inactive)
OC(COc1ccc(Cl)cc1Cl)CN1CCCC1 (stereo not given) | 10.1% (inactive)
OC(CCCCCCCCC(O)CN1CCCCC1)CN1CCCCC1 (stereo not given) | 3.3% (inactive)
Cc1ccc(S(=O)(=O)NC(CC(C)C)C(=O)O)cc1 (stereo not given) | 6.65% (inactive)
CC(=O)OCOC(=O)CN(CC(=O)OCOC(C)=O)Cc1cc2c(cc1OC(C)=O)Oc1cc(OC(C)=O)c(CN(CC(=O)OCOC(C)=O)CC(=O)OCOC(C)=O)cc1C21OC(=O)c2ccccc21 | 14.1% (inactive)
OCC1CC(c2ccccc2)=NO1 (stereo not given) | -19.9% (inactive)
Cn1c(N)cc(=O)n(C)c1=O | 22.6% (inactive)
CC(=O)Oc1cc(N(C)C)ccc1SC(Cl)(Cl)Cl | -14.7% (inactive)
O=[N+]([O-])c1ccc(CCCCCc2ccccc2)cc1 | -6.15% (inactive)
O=C(O)C1CC2(CCC1c1ccccc1)SCCS2 (stereo not given) | 6.7% (inactive)
O=[N+]([O-])c1ccc(C2=NN(c3ccccc3)C(c3ccccc3)C2)cc1 (stereo not given) | 8% (inactive)
COc1cc(C2CC(C)=C(C)CC2C(=O)O)cc(OC)c1OC (stereo not given) | 1.55% (inactive)
O=C(/C=C/c1c[nH]c2ccccc12)c1ccccc1[N+](=O)[O-] | 5.45% (inactive)
Cc1ccccc1OCC(O)CO (stereo not given) | 4.2% (inactive)
Cc1ccc(/C=N/NS(=O)(=O)c2ccccc2)cc1 | 18.4% (inactive)
N#CC1(c2ccccc2)OC1(C#N)c1ccccc1 (stereo not given) | 3.1% (inactive)

Test: NCI Yeast Anticancer Drug Screen. Data for the mec2-1 strain (AID 157)
Settings: S. cerevisiae mec2-1 strain, at 50.0 µM, hits give high values
Method in brief: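 Test agents were screened against the mec2-1 yeast strain, with defined DNA repair or cell cycle alteration. Growth was scored as inhibition against vehicle-only controls.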

Compound | growth inhibition
COC1C2CCC1C(N=O)C2Br (stereo not given) | 3.75% (inactive)
CC(CO)(NC(=O)c1ccccc1)C(=O)O (stereo not given) | 9.25% (inactive)
COc1cc(-c2c(C)c(C)nc(OC)c2C#N)cc(OC)c1OC | -13.9% (inactive)
NC(Cc1ccc(B(O)O)cc1)C(=O)O (stereo not given) | -53.6% (inactive)
COc1cc2c(cc1OC)C1=Cc3cc(OC)c(OC)cc3C(C)N1C=C2 (stereo not given) | -6.3% (inactive)
CC(=O)N(CN1C(=O)CCC1C(=O)O)c1cccc(O)c1 (stereo not given) | 9% (inactive)
CC1SCCNC1=O (stereo not given) | -1.5% (inactive)
O=C1OCC/C1=C\c1cccc2ccccc12 | 2.4% (inactive)
COc1ccc(CSc2n[nH]c(=O)[nH]c2=S)cc1 | -4.45% (inactive)
O=C(Nc1ccccc1)Oc1ccc(Cl)cc1Cc1ccccc1 | 99.8% (active)
ClC1(Cl)CC1c1ccccc1 (stereo not given) | 11.9% (inactive)
CC(C)(C)c1cc2c(O)c(c1)Cc1cc(C(C)(C)C)cc(c1O)Cc1cc(C(C)(C)C)cc(c1O)Cc1cc(C(C)(C)C)cc(c1O)Cc1cc(C(C)(C)C)cc(c1O)Cc1cc(C(C)(C)C)cc(c1O)Cc1cc(C(C)(C)C)cc(c1O)Cc1cc(C(C)(C)C)cc(c1O)C2 | 9.65% (inactive)
Cc1cc2c(C)[nH]nc2c(C(=O)O)c1C | -5.15% (inactive)
NC(=O)CCn1ccc2ccccc21 | -5.8% (inactive)
CSC(=S)n1nc(-c2cccs2)c(N=Nc2ccc([N+](=O)[O-])cc2)c1C(F)(F)F | -3.75% (inactive)
C[C@]12CC[C@@H]3c4cc(C=O)c(OCc5ccccc5)cc4CC[C@H]3[C@@H]1CCC2OCc1ccccc1 (stereo not given in full) | -8.15% (inactive)
C[C@H](CCc1nc(C#N)c(N)o1)[C@H]1CC[C@H]2[C@@H]3[C@@H](O)CC4C[C@@H](O)CC[C@]4(C)[C@H]3C[C@@H](O)[C@]12C (stereo not given in full) | 9.8% (inactive)
CC(N)c1ccc2ccccc2c1O (stereo not given) | -7.05% (inactive)
O=C=Nc1ccc([N+](=O)[O-])cc1 | 15.7% (inactive)
O=C(O)/C(=C/c1ccccc1[N+](=O)[O-])c1cccs1 | 2.25% (inactive)

Compound | growth inhibition
O=C(O)c1ccc(/C=N\N(CCO)C2=NCCN2)cc1 | -4% (inactive)
O=C(OCCCCCCCCOC(=O)c1cccc([N+](=O)[O-])c1)c1cccc([N+](=O)[O-])c1 | 11.8% (inactive)
CCCCCCCC/C=C\CCCCCCCC(=O)NCCN(CCN)C(=O)CCCCCCC/C=C\CCCCCCCC | -18.4% (inactive)
CC1/C(=N/O)CC(c2ccccc2)N(N=O)C1c1ccccc1 (stereo not given) | 46.2% (inactive)
O=c1[nH]cc(COCC(O)CO)c(=O)[nH]1 (stereo not given) | -10.7% (inactive)
OC(COc1ccc(Cl)cc1Cl)CN1CCCC1 (stereo not given) | 11.8% (inactive)
OC(CCCCCCCCC(O)CN1CCCCC1)CN1CCCCC1 (stereo not given) | 25.6% (inactive)
Cc1ccc(S(=O)(=O)NC(CC(C)C)C(=O)O)cc1 (stereo not given) | -10.6% (inactive)
CC(=O)OCOC(=O)CN(CC(=O)OCOC(C)=O)Cc1cc2c(cc1OC(C)=O)Oc1cc(OC(C)=O)c(CN(CC(=O)OCOC(C)=O)CC(=O)OCOC(C)=O)cc1C21OC(=O)c2ccccc21 | 9.1% (inactive)
OCC1CC(c2ccccc2)=NO1 (stereo not given) | -11.1% (inactive)
Cn1c(N)cc(=O)n(C)c1=O | 3.95% (inactive)
CC(=O)Oc1cc(N(C)C)ccc1SC(Cl)(Cl)Cl | -17.9% (inactive)
O=[N+]([O-])c1ccc(CCCCCc2ccccc2)cc1 | -17.6% (inactive)
O=C(O)C1CC2(CCC1c1ccccc1)SCCS2 (stereo not given) | 1.15% (inactive)
O=[N+]([O-])c1ccc(C2=NN(c3ccccc3)C(c3ccccc3)C2)cc1 (stereo not given) | 3.1% (inactive)
COc1cc(C2CC(C)=C(C)CC2C(=O)O)cc(OC)c1OC (stereo not given) | 22.4% (inactive)
O=C(/C=C/c1c[nH]c2ccccc12)c1ccccc1[N+](=O)[O-] | 9.75% (inactive)
Cc1ccccc1OCC(O)CO (stereo not given) | -5.9% (inactive)
Cc1ccc(/C=N/NS(=O)(=O)c2ccccc2)cc1 | 13.8% (inactive)
N#CC1(c2ccccc2)OC1(C#N)c1ccccc1 (stereo not given) | -14.6% (inactive)

Source: PubChem BioAssay (NCI)
